{
  "source": "PubChem BioAssay AID903",
  "about": "(National Center for Advancing Translational Sciences (NCATS), 2007)",
  "note": "The whole screen tested about 55,000 compounds, of which about 340 (0.62%) were called active. Another 3% or so got no clear call; they are omitted. Calls come from the whole dose curve; as a rule, active = well fitted cell-killing curve with a large enough effect; inconclusive = small, poorly fitted or top-dose-only effect; inactive = no such curve, though single readings can be large or run the other way. The full list was thinned out, with actives kept by preference. Potency is the fitted concentration of half-maximal effect.",
  "data": [
    {"test": "qHTS Screen for Compounds that Selectively Target Cancer Cells with p53 Mutations: Cytotoxicity of p53 Null Cells at the Permissive Temperature; note: nearly all actives have a fitted effect of over 55% in size;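 for activity change, negative = cytotoxicity: 0% = DMSO only and -100% = full killing by 100 µM tamoxifen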", "conditions": "H1299-neo p53 null cells, ATP luminescence, 24 h, 32C; series mostly up to 46.1 µM; activity change, negative = cytotoxicity: at the top concentration", "from_the_text": "NIH Chemical Genomics Center [NCGC] NIH Molecular Libraries Screening Centers Network [MLSCN] MLSCN Grant: 1 X01 MH079844-01 Assay Submitter (PI): Dr. SUN, YI, University of Michigan NCGC Assay Overview: Synthetic Lethal Screen for Compounds to Kill Cancer Cells with p53 Mutation. Tumor suppressor gene p53 serves as a major cellular barrier against tumorigenesis. […] The goal of this screening is to identify small molecule probes that selectively kill cancer cells with mutations in p53. This screening was carried out using two lines of H1299 lung cancer cells. The H1299-p53 A138V line express a temperature sensitive p53 mutant (p53ts) in which the mutant p53 protein (A138V) is in the mutant confirmation when grown at 39C (the nonpermissive temperature) and in the wild type conformation when grown at 32C (the permissive temperature). A H1299-neo line (p53 null) grown at both 39C and 32C were used as counter-screens to filter out false positive associated with temperature shifting. The small molecular compounds that selectively target mutant p53-containing cancer cells were selected as candidate probes for further study. A cytotoxicity assay based on the measurement of ATP contents in cells was used in this screen. Concentration-responses of all the compounds in the library collection were determined in qHTS using the cell lines and temperature conditions as above.\nNCGC Assay Protocol Summary: Both the H1299-p53A138V and H1299-neo cell lines were provided by Dr.Yi Sun, a PI at the University Michigan. The cells were maintained and cultured at 37C. The resuspended frozen cells were used to plate the cells in the 1536-well assay plates at a density of 600 cells per well in 5 ul medium. The assay plates with the cells were incubated at 37C for 16 to 30 hours before the experiments. The library compounds in DMSO solution were added to the cells in assay plates and incubated 24 hours at 39C (for mutant p53 conformation) or 32C (for normal p53 conformation as control). An ATP_lite assay kit (PerkinElmer) was used to determine the cell viability. Tomaxifen (100uM) was used as the positive control for cell killing. Data were normalized to the controls for basal activity (DMSO only) and 100% killing (100uM tamoxifen). AC50 values were determined from concentration-response data modeled with the standard Hill equation. P53 assay protocol: 1. Reagent; 5 uL H1299-p53A138V or H1299-neo cell cells/well 2. Time; overnight; 37C incubation 3. Compounds; 23 nL; 5.9 nM to 46 uM 4. Controls; 23 nL; Tamoxifen 100 uM 5. Time; 24 hr; 32C incubation 6. Reagent; 3 uL; ATP_Lite reagent 7. Time; 20 min; Room Temperature 8. Detection; Luminescence; Viewlux plate reader Keywords: p53, synthetic lethal, cancer, cell viability, cytotoxicity, H1299 cell line, luminescence, MLSMR, MLSCN, NIH Roadmap, qHTS, NCGC", "values": [
      {"smiles": "CC(C)Oc1ccc(NC(=O)c2cc3ccccc3o2)cc1", "Potency": "10 µM (active)"},
      {"smiles": "CCCCOc1ccc(C(=O)N2CC(=O)Nc3ccc(Br)cc3C2c2ccc(F)cc2)cc1", "note": "(stereo not given)", "activity change, negative = cytotoxicity": "38.6% (inactive)"},
      {"smiles": "Cn1cc(/C=C/c2nc3ccccc3c(=O)n2-c2ccccc2)c2ccccc21", "activity change, negative = cytotoxicity": "-4.84% (inactive)"},
      {"smiles": "Cc1ccc(Cn2c(C)c3cnn(CC(=O)N4CCC5(CC4)OCCO5)c(=O)c3c2C)cc1", "activity change, negative = cytotoxicity": "15% (inactive)"},
      {"smiles": "CC(C)(C)c1ccc(S(=O)(=O)Nc2ccc(O)c(Sc3nc4ccccc4s3)c2)cc1", "activity change, negative = cytotoxicity": "42.8% (inactive)"}
    ]}
  ]
}
